According to PubChem BioAssay AID504408 (Broad Institute, 2011):
Out of some 300,000 compounds screened, about 5,200 (1.7%) were called active. This excerpt belongs to a sample that is enriched for actives. Values without a mark were called inactive.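 The calls were made as follows: active = mean replicate activation of at least 50% with a set share of replicates each reaching 50%; inconclusive = only one of those two conditions met; inactive = mean below 50% and too few replicates reaching it.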

Assay: HSF-1 activators, primary screen, NIH3T3-HGL cells, MG132 stress, luminescence, single point (AID 504408);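 also: 0% = median of the neutral control wells and 100% = twice that signal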
Conditions: NIH3T3-HGL HSF-1 luciferase reporter, MG132, 8 h; at 9 µM; stronger effect = higher value; 100% = twice DMSO control signal

SMILES	activation
O=C(CSCc1ccc(Br)cc1)Nc1ccc(S(=O)(=O)N2CCCCCC2)cc1	25.6%
COc1cccc2sc(Nc3nc(C)c(C(C)=O)s3)nc12	-3.69%
CN(C)CCN(C(=O)CN1C(=O)c2ccccc2C1=O)c1nc2cc3c(cc2s1)OCCO3	16%
Cc1c(CNCCc2ccccc2)c(C(=O)O)c(C)n1-c1ccccc1	60.5% (active)
O=C(C(Cl)Cl)N1CCN(c2ccccn2)CC1	3.47%
N#C/C(=C(/O)COC(=O)COc1ccc(Cl)cc1)c1nc2ccccc2[nH]1	25.2%
COC(=O)c1ccc(SCc2ccccc2)nc1	18.6%
CCc1ccccc1N(CC(=O)NCCSCc1ccco1)S(C)(=O)=O	6.86%
Cn1c(=O)c([N+](=O)[O-])c(Oc2ccccc2)c2ccccc21	6.27%
COc1ccc(S(=O)(=O)N2CCOCC2)cc1NC(=O)COc1ccccc1	-3.48%
[O-][n+]1ccc(OCc2ccccc2)cc1	-6.48%
CC(=O)c1sc(NC(=O)CCCOc2ccccc2C)nc1C	35.1%
CCOc1ccc2ccccc2c1/C=N/NC(=O)c1c(C)cc(C)[nH]c1=O	23.9%
O=C(CNC(=O)c1cccnc1)N/N=C/c1cccnc1	-3.13%
CC(=O)Nc1ccc(NC(=O)C(C)OC(=O)C2CC(=O)N(CCc3ccccc3)C2)cc1 (stereo unspecified)	-21.8%
C/C(=N\NC(=S)Nc1ccc(C)cc1)c1cc2ccccc2o1	7.68%
COc1ccccc1-c1cc(C(=O)NCCCn2ccnc2)no1	-0.494%
COc1cccc(NC(=S)NCc2ccco2)c1	19.7%
Cc1ccccc1OCC(=O)NNC(=O)c1ccc(-n2cncn2)c([N+](=O)[O-])c1	4.89%
Cc1ccc(/C=C/C(=O)Nc2ccc([N+](=O)[O-])c(NC(=O)/C=C/c3ccc(C)o3)c2)o1	73% (active)
CCn1c2ccccc2c2cc(NC(=O)CNC)ccc21	-4.5%

SMILES	activation
COc1ccc(C(=O)N2CC3(C)CC2CC(C)(C)C3)cc1OC (stereo unspecified)	-7.35%
Cc1ccc(OC(=O)c2cc3ccccc3o2)cc1	5.61%
CC(=O)Nc1ccc(NC(=O)C(C)OC(=O)c2ccccc2C(=O)c2ccc(Cl)c([N+](=O)[O-])c2)cc1 (stereo unspecified)	27.5%
COc1ccc(C(=O)n2nc(C)c(Br)c2C)cc1OC	6.57%
CCOC(=O)C1=C(c2ccccc2)NC(=O)NC1c1cc(OC)c(OC)cc1OC (stereo unspecified)	-12.4%
Cc1cc(NC(=O)CSc2nc3cc(Cl)ccc3c(=O)n2Cc2ccco2)no1	1.94%
CC1CN(C(=O)c2cc(COc3c(F)cccc3F)on2)CCN1C (stereo unspecified)	52.1% (active)
CNC(=O)COC(=O)c1cc(-c2ccc(OC)cc2)nc2ccccc12	31.1%
O=C(CSc1nnc2scc(-c3ccc(F)cc3)n12)NCc1ccco1	-1.83%
C=CCN1C(=O)C(Cc2cccc(Cl)c2)S/C1=N/N=C/c1ccco1 (stereo unspecified)	23.1%
O=C1C=C(c2ccc(Cl)cc2)C(=O)N1Nc1ccccc1	82% (active)
COc1ccc(C(=O)n2nc(-c3ccc(Cl)cc3)nc2N)cc1OC	71.9% (active)
CCCC(=O)N(CCN1CCOCC1)c1nc2ccc(OCC)cc2s1	5.04%
Cn1cc([N+](=O)[O-])c(C(=O)Nc2ccc3c(c2)OCCO3)n1	48.7%
CCN(C(=O)COC(=O)/C=C/c1nc2ccccc2s1)C1CCS(=O)(=O)C1 (stereo unspecified)	16.8%
Cc1ccc(CSc2nc3[nH]ncc3c(=O)[nH]2)cc1	87.9% (active)
C=CCOc1cccc(C2C(C(=O)c3ccc(C)o3)=C(O)C(=O)N2c2nnc(C)s2)c1 (stereo unspecified)	-4.03%
CC(C)CCNC(=O)c1ccc2c(Cl)c3c(nc2c1)CCC3	-56.3%
N#Cc1cccc(NC(=O)COC(=O)c2ccccc2C(=O)c2ccc(Cl)c([N+](=O)[O-])c2)c1	241% (active)
CSCCC(NC(=O)COc1ccccc1)C(=O)OCCOc1ccc(F)cc1 (stereo unspecified)	-8.89%
S=C(NCc1ccc(Cl)cc1)NC1CCCCC1	18.1%

SMILES	activation
CN(CC(=O)Nc1ccccc1Cl)C(=O)c1ccccc1SCC(=O)N1CCCC1	15.5%
O=C(CCC(=O)c1cccs1)Nc1nc2ccccc2s1	10.8%
Cc1ccc(Nc2nc(-c3ccc(O)cc3O)cs2)nc1	-44.2%
CC(=O)Nc1ccc(NC(=O)CSC2=NS(=O)(=O)c3ccccc3N2)cc1	-10.3%
CC(OC(=O)CNC(=O)c1ccco1)C(=O)Nc1ccc(Cl)cn1 (stereo unspecified)	0.765%
O=[N+]([O-])c1ccccc1S(=O)(=O)Nc1cccc2cccnc12	144% (active)
CCOc1cc(/C=C/c2nc3ccccc3c(=O)[nH]2)cc(Br)c1OC	14.8%
COc1ccc(OC)c(S(=O)(=O)N2CCCC(C(=O)N3CCC(C(N)=O)CC3)C2)c1 (stereo unspecified)	-0.348%
Cc1ccc2nc(-c3ccc(SCC(=O)Nc4cc(C)on4)nc3)[nH]c2c1	55.5% (active)
COc1ccc(C(C(=O)NC(C)(C)C)N(C(=O)Cn2nnc3ccccc32)c2ccc(C(C)=O)cc2)cc1O (stereo unspecified)	1.15%
CCC(=O)Nc1ccc2c(c1)nc(CCN1CCN(c3ccccn3)CC1)n2C	27.9%
COc1cc2ccccc2cc1C(=O)Nc1ccc(N2CCOCC2)cc1	4.47%
Cc1ccc(C(=O)NNC(=O)c2ccncc2)cc1S(=O)(=O)N1CCCCC1	-9.07%
CCOC(=O)c1sc(-c2cccc([N+](=O)[O-])c2)cc1N	24.4%
Cc1ccccc1NC(=O)C1CCCN(C(=O)NCc2ccccc2)C1 (stereo unspecified)	66.9% (active)
OC(c1nc2ccccc2[nH]1)C(O)C(O)C(O)c1nc2ccccc2[nH]1 (stereo unspecified)	1.21%
Cc1ccccc1NC(=O)COc1cccc2c1CCNC2=O	-1.52%
CCN(CC(=O)Nc1c(F)cccc1F)C(=O)c1ccc(Sc2nncn2C)c([N+](=O)[O-])c1	-3.26%
CCn1c2ccc(F)cc2c2nnc(SCCN3CCOCC3)nc21	-5.84%
